Experiment [1] is described as follows: qHTS assay to identify small molecule agonists of the vitamin D receptor (VDR) signaling pathway - cell viability counter screen (AID 743224). Also: series mostly up to about 63 µM; nearly all actives have a fitted effect of over 50% in size. The method, boiled down:
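Viability is measured in the same wells as the VDR-bla reporter assay: after 16 h compound treatment and 2 h substrate loading, CellTiter-Glo is added and luminescence read 30 min later.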
A general note: qHTS replaces the single test concentration by a dilution series.

Experiment [2] can be described thus: qHTS assay to identify small molecule antagonists of the vitamin D receptor (VDR) signaling pathway - cell viability counter screen (AID 743225). Also: nearly all actives have a fitted effect of over 50% in size. The method, boiled down:
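HEK293T VDR-bla; cpd + 1a,25-(OH)2D3 3 nM final, 16 h 37C/5% CO2; B/G FRET substrate 2 h RT; then CellTiter-Glo 30 min RT, luminescence.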

A short description of experiment [3]: qHTS assay to identify small molecule agonists of the NFkB signaling pathway (AID 1159509; active = well fitted curve in the direction sought with a large enough effect in the signal ratio in the repeat runs, not every such curve was filed as active; the % refers to the signal ratio; also: series mostly up to about 61 µM). A digest of the protocol:
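NFkB-bla ME-180 cells carry a beta-lactamase reporter under an NF-kB response element. They were plated overnight, then exposed to compounds for 5 h at 37 C. Read-out is LiveBLAzer FRET after 1.5 hr at room temperature (405 nm excitation; 460/530 nm emission).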

A short description of experiment [4]: qHTS assay to identify small molecule agonists of the NFkB signaling pathway - cell viability counter screen (AID 1159515; calls by dose curve; also: series mostly up to about 61 µM; nearly all actives have a fitted effect of over 55% in size). A digest of the protocol: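 Multiplexed viability readout: after the 5 hr compound exposure and 1.5 hr FRET substrate step, CellTiter-Glo reagent went into the same NFkB-bla ME-180 wells; ATP luminescence was measured after 30 min at room temperature.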

Experiment [5] in a line: qHTS assay to identify small molecule agonists of the endoplasmic reticulum stress response signaling pathway (AID 1159516; active = well fitted activation curve with a large enough effect in the signal ratio in the repeat runs, not every such curve was filed as active; the % refers to the signal ratio). The method, boiled down: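 Tox21 10K library screened in quantitative HTS format on ESRE-bla HeLa cells, a beta-lactamase reporter under ER stress response element control; 5 hr treatment, FRET read.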
The nature of experiment [6]: qHTS assay to identify small molecule agonists of the endoplasmic reticulum stress response signaling pathway - cell viability counter screen (AID 1159517; calls by dose curve; also: series mostly up to about 61 µM; nearly all actives have a fitted effect of over 50% in size). A digest of the protocol: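 CellTiter-Glo was added to wells already read for beta-lactamase FRET, and luminescence was recorded 30 min later. Cells: ESRE-bla HeLa, 1,500 per well, compound exposure 5 hr at 37 C.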

The nature of experiment [7]: qHTS assay to identify small molecule antagonists of the retinoid-related orphan receptor gamma (ROR-gamma) signaling pathway - cell viability counter screen (AID 1159520). Also: nearly all actives have a fitted effect of over 50% in size. A digest of the protocol: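 Tet-on ROR gamma CHO cells (1,000/well) were plated 4 hr, given compounds in DMSO for 2 hr at 37 C, then induced with 1 uM final doxycycline for 16 hr. Viability was read as ATP by CellTiter-Glo luminescence after 30 min.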

Experiment [8] concerns the target Nuclear receptor ROR-gamma (Homo sapiens) (UniProt P51449). The experiment can be described thus: qHTS assay to identify small molecule antagonists of the retinoid-related orphan receptor gamma (ROR-gamma) signaling pathway (AID 1159521). The method, boiled down:
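Cells were plated, rested 4 h at 37 C, exposed to compounds for 2 h, then given 1 uM final doxycycline hyclate to induce RORγ expression. After 16 h, ONE-Glo luminescence from the ROR response element reporter was measured.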

A short description of experiment [9]: qHTS assay to identify small molecule agonists of the AP-1 signaling pathway - cell viability counter screen (AID 1159525; calls by dose curve; also: nearly all actives have a fitted effect of over 55% in size). A digest of the protocol: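 ME-180 AP-1-bla, 2500 cells/well, Opti-MEM + 0.5% dialyzed FBS; overnight 37 °C; cpd 15-pt titration, 5 h 37 °C; CellTiter-Glo 30 min RT; luminescence read; normalised to TOAB and DMSO controls.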
Experiment [10] can be described thus: qHTS assay to identify small molecule agonists of the AP-1 signaling pathway (AID 1159526; calls by dose curve).
For experiment [11], the target named is Retinoic acid receptor RXR-alpha (Homo sapiens) (UniProt P19793). The experiment can be described thus: qHTS assay to identify small molecule agonists of the RXR signaling pathway (AID 1159527; calls by dose curve; also: nearly all actives have a fitted effect of over 35% in size). A digest of the protocol: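 Cells plated at 2,000/well, rested 5 hr at 37 C, pin-dosed with DMSO compound solutions, incubated 16 hr, then loaded with B/G FRET substrate for 2 hr at RT before dual-emission fluorescence reading.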

Experiment [12] is described as follows: qHTS assay to identify small molecule agonists of the RXR signaling pathway - cell viability counter screen (AID 1159529). The method, boiled down: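 Steps: seed RXR-alpha-UAS-bla HEK 293T cells in assay medium containing 2% charcoal-stripped FBS; incubate 5 hr; add compounds in DMSO; incubate 16 hr at 37 C; after the bla read, add CellTiter-Glo and read luminescence at 30 min.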

A short description of experiment [13]: qHTS assay to identify small molecule antagonists of the retinoid acid receptor (RAR) signaling pathway - cell viability counter screen (AID 1159551). Also: nearly all actives have a fitted effect of over 35% in size. The method, boiled down: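 Cytotoxicity counter screen in C3RL4 cells: 6 h compound exposure with 1 uM retinol (final), viability from cellular ATP by luminescence.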
Experiment [14] is described as follows: qHTS assay to identify small molecule antagonists of the retinoic acid receptor (RAR) signaling pathway (AID 1159552; also: nearly all actives have a fitted effect of over 50% in size). A digest of the protocol: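 Retinol at 1 uM final stimulated RARE-luciferase expression in C3RL4 cells exposed to test compounds for 6 hr at 37 C. Reduced luminescence, read 30 min after detection reagent, indicated pathway antagonism.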

A short description of experiment [15]: qHTS assay to identify small molecule agonists of the retinoic acid receptor (RAR) signaling pathway (AID 1159553). Also: potency is read from the fitted curve at half-maximal effect. The method, boiled down: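 Agonist activity was scored in C3RL4 cells bearing a retinoic acid response element luciferase construct. Cells were treated with compounds for 6 hr at 37 C, and luciferase signal was measured as luminescence.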
A short description of experiment [16]: qHTS assay to identify small molecule antagonists of the estrogen related receptor (ERR) signaling pathway from Tox21 library - cell viability counter screen (AID 1224834). Also: nearly all actives have a fitted effect of over 30% in size. A digest of the protocol:
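Cytotoxicity of test substances is gauged in the same ERR cells used for the antagonist screen, after 17.5 h of compound treatment at 37 C, by CellTiter-Fluor fluorescence measured after 30 min.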

The target in experiment [17] is Luciferin 4-monooxygenase (Photinus pyralis) (UniProt P08659). As to the kind of experiment: qHTS assay to identify small molecule inhibitors of firefly luciferase (AID 1224835). Also: nearly all actives have a fitted effect of over 25% in size. Also: potency is read from the fitted curve at half-maximal effect. A digest of the protocol:
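Quantitative HTS format; KM concentrations of both substrates. Purified P. pyralis FLuc activity quantified from luminescence images.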

The nature of experiment [18]: qHTS assay to identify small molecule agonists of the constitutive androstane receptor (CAR) signaling pathway - cell viability counter screen (AID 1224836). Also: series mostly up to about 92 µM; nearly all actives have a fitted effect of over 45% in size. A digest of the protocol: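 Cells were seeded and incubated 4 hrs. Compounds were added across 15 concentrations together with PK11195 at 0.75 uM final. Plates were incubated 23 hrs at 37 C. CellTiter-Fluor was added and fluorescence measured.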

Experiment [19] is described as follows: qHTS assay to identify small molecule antagonists of the constitutive androstane receptor (CAR) signaling pathway - cell viability counter screen (AID 1224837). Also: series mostly up to about 92 µM; nearly all actives have a fitted effect of over 45% in size. The method, boiled down: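 Multiplexed cytotoxicity read-out for the CAR antagonist screen: double-stable HepG2-CYP2B6-hCAR cells co-treated with 50 nM CITCO (final) and compound over 15 concentrations, incubated 23 hr, then assessed by CellTiter-Fluor fluorescence.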

The target of experiment [20] is Nuclear receptor subfamily 1 group I member 3 (Homo sapiens) (UniProt Q14994). The experiment can be described thus: qHTS assay to identify small molecule antagonists of the constitutive androstane receptor (CAR) signaling pathway (AID 1224838). Also: nearly all actives have a fitted effect of over 40% in size. A digest of the protocol:
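Compounds were titrated across 15 concentrations onto HepG2 cells double-stably expressing hCAR and a CYP2B6-2.2kb reporter, together with 50 nM CITCO (final). After 24 h at 37 C, luciferase activity was measured by luminescence.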

Results filed as inconclusive are left out. Values without a mark were called inactive. Active and inactive are the calls of the source. Unless noted, calls follow the shape of the dose curve; as a rule, active = well fitted curve in the direction sought with a large enough effect in the repeat runs; inconclusive = weak or mixed curves; inactive = no such curve, though single readings can be large; an effect the other way counts as inactive or inconclusive.

This is an account of results in PubChem BioAssay (Tox21).

Retinoic acid receptor RXR-alpha (Homo sapiens), sequence (P19793 whole entry, looked up): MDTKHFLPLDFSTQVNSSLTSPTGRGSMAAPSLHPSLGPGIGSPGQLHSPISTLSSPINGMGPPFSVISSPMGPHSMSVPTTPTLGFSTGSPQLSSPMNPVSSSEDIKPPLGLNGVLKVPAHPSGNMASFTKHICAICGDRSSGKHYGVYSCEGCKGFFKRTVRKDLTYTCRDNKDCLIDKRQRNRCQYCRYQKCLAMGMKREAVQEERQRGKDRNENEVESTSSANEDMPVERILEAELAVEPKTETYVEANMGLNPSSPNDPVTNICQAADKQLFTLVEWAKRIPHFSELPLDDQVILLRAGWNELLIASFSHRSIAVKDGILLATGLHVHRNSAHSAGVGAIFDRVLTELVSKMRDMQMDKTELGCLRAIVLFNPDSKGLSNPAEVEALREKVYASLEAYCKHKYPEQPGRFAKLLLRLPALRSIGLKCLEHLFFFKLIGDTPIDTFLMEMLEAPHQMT
Nuclear receptor subfamily 1 group I member 3 (Homo sapiens), sequence (Q14994 whole entry, looked up): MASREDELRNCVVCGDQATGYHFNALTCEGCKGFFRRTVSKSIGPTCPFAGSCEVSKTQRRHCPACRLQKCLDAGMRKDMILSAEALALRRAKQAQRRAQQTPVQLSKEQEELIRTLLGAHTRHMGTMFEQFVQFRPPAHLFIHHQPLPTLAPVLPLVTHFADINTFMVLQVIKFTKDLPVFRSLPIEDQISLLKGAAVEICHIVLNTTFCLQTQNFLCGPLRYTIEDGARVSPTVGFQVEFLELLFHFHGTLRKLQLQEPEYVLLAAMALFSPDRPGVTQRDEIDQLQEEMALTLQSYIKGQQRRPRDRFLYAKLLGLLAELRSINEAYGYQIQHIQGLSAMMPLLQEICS
Luciferin 4-monooxygenase (Photinus pyralis), sequence (P08659 whole entry, looked up): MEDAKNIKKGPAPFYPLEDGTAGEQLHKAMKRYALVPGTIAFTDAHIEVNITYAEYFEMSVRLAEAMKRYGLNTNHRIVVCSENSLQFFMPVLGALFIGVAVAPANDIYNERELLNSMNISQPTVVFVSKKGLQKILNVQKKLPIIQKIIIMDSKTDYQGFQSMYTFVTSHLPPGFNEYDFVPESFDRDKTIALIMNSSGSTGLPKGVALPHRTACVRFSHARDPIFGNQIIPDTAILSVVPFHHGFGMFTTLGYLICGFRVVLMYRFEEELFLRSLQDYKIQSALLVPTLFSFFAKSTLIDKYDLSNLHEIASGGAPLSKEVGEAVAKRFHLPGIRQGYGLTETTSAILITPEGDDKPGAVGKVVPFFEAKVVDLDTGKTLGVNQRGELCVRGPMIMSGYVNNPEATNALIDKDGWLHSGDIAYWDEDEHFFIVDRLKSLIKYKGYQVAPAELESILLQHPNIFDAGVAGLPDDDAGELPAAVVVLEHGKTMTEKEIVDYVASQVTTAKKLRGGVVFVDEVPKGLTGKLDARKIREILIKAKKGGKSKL

Regarding `COc1cc(/C=C/C(N)=O)cc(OC)c1OC`, the call in experiment [1], in experiment [2], in experiment [3], in experiment [4], in [5] and in experiment [6] was inactive. The molecule was called inactive in [7], in experiment [8], in experiment [9], in experiment [10], in experiment [12] and in experiment [13]. Moreover, the molecule was classed as inactive in [14], in experiment [16], in experiment [18] and in experiment [19]. The Potency result in experiment [11], in [15], in [17] and in experiment [20] was “inactive” throughout.

For `ONc1ccccc1`, the outcome in [1], in experiment [3], in experiment [4], in experiment [5], in experiment [6] and in [7] was inactive. Also, the result in [8], in experiment [9], in experiment [10], in [12], in experiment [13] and in experiment [14] was inactive. In addition, the molecule was classed as inactive in experiment [16], in experiment [18] and in experiment [19]. Moreover, the Potency entry in experiment [11] and in experiment [20] was “inactive” throughout. Further, the Potency in experiment [15] is 24.1 µM (active); in experiment [17], 22.2 µM (active).

With `CC(=O)CCc1ccc(OC(C)=O)cc1`, the molecule was classed as inactive in [1], in [2], in [3], in [4], in experiment [5] and in [6]. The molecule was classed as inactive in [7], in experiment [8], in experiment [9], in experiment [10], in experiment [12] and in experiment [13]. The molecule was called inactive in [14], in [16], in [18] and in [19]. Besides, the Potency result in experiment [11], in experiment [15], in experiment [17] and in [20] was “inactive” throughout.

Consider `COc1ccc(CCO)cc1`, for which the molecule was classed as inactive in experiment [1], in [3], in experiment [4], in experiment [5], in experiment [6] and in experiment [7]. For the same molecule, the result in experiment [8], in [9], in experiment [10], in experiment [12], in experiment [13] and in experiment [14] was inactive. Moreover, the outcome in experiment [16], in [18] and in experiment [19] was inactive. The Potency entry in experiment [11], in experiment [15], in experiment [17] and in [20] was “inactive” throughout.

For `CCCCCCC1(C)CCC(=O)O1` (stereo unspecified), the molecule was called inactive in experiment [1], in experiment [2], in [3], in experiment [4], in experiment [5] and in experiment [6]. The molecule was classed as inactive in experiment [7], in [8], in experiment [9], in experiment [10], in experiment [12] and in experiment [13]. For the same molecule, the outcome in experiment [14], in [16], in experiment [18] and in experiment [19] was inactive. For the same molecule, the Potency entry in experiment [11], in [15], in experiment [17] and in experiment [20] was “inactive” each time.

In the case of `COP(=O)(O)OP(=O)(O)OC`, the call in experiment [1], in experiment [3], in experiment [4], in [5], in experiment [6] and in [7] was inactive. The result in experiment [8], in [9], in experiment [10], in [12], in experiment [13] and in experiment [14] was inactive. The result in [16], in experiment [18] and in [19] was inactive. For the same molecule, the Potency entry in experiment [11], in experiment [15], in [17] and in experiment [20] was “inactive” in each case.

As for `CCCC(=O)OC/C=C(\C)CCC=C(C)C`, the call in experiment [1], in experiment [3], in [4], in [5], in [6] and in experiment [7] was inactive. The result in [8], in experiment [9], in experiment [10], in experiment [12], in [13] and in experiment [14] was inactive. For the same molecule, the molecule was called inactive in experiment [16], in experiment [18] and in [19]. The Potency result in experiment [11], in experiment [15], in experiment [17] and in experiment [20] was “inactive” throughout.
